This excerpt belongs to a sample that is enriched for hits.
IMPase cell inh: IMPase inhibition in cells; inhibition (IP1 accumulation), % at 46.1 µM; CHO-M1 cells, IP1 accumulation, HTRF TR-FRET ratio; P97697; 120,000 tested, under 10 active; active = well fitted curve in the direction sought with a large enough effect in the signal ratio, not every such curve was filed as active; inconclusive = small, poorly fitted or top-dose-only effect, or a change in a side signal; inactive = no such curve, though single readings can be large or run the other way; the % refers to the signal ratio;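 also: cells stimulated with carbachol in lithium chloride buffer; plate controls were DMSO basal wells for no effect and reference inhibitor wells for full effect; higher means more IMPase inhibition seen as more IP1 and lower FRET ratio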
Target sequence (P97697 whole entry, looked up): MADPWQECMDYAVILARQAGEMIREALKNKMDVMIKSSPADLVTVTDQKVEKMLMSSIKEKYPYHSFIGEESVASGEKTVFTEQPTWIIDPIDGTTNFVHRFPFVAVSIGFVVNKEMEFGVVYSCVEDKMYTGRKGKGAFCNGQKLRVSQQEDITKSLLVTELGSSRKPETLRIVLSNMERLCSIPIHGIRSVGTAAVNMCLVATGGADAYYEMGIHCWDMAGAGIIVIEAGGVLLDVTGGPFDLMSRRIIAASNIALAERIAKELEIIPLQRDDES
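The IP-One HTRF competitive assay in carbachol-stimulated CHO-M1 cells quantifies cellular IP1. Compounds spanned up to 46 uM final, and activity is expressed as AC50 from concentration-response fits of the ratio and donor data.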
LMNA splice mod: LMNA splicing modulation; 0.01% of 200,000 active; HeLa LMNA splicing GFP/RFP minigene ratio, 48 h; Potency, µM (titrated, usually from 46.1 µM), inactives show top-dose ratio change, negative = inhibition, most hits filed as inhibitors; active = well fitted inhibition curve with a large enough effect in the signal ratio, with a control signal flat, not every such curve was filed as active; inconclusive = small, poorly fitted or top-dose-only effect, or effect the other way, or a change in a side signal; the % refers to the signal ratio; also: potency is read from the fitted curve at half-maximal effect
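S3 HeLa cells stably expressing lamin A-EGFP splicing minigene plus DsRed2, 600 cells/well, 48 h compound exposure at 37C. Laser-scanning cytometry; analysed as GFP (500-530 nm)/RFP (575-640 nm) total intensity ratio; 0.5% DMSO vehicle.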
PNC assembly inh: blocks assembly of the perinucleolar compartment | PC3M PTB-GFP, PNC prevalence imaging, 16 h; active compounds read low | activity change (PNC), negative = inhibition, % at 10 µM | 3.1% of 140,000 active | AID 2417;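 active = readout at or below -70, meaning at least 70% loss of cells showing the perinucleolar compartment, a nuclear body marking cancer cells; inconclusive = readout between -30 and a set limit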;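 also: plate controls were DMSO wells for no effect and camptothecin positive control wells for full effect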
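Compounds are pinned in duplicate onto adhered PC3M cells stably expressing GFP-tagged PTB and incubated 16 h at 37 C. Cells are then fixed, nuclei stained with Hoechst, and PNC-positive cells counted.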
Numbers without * were called inactive; ? = inconclusive; . = not tested or not shown; [ ] = dose if it differs, or a comment. Unless noted, % is scaled to controls: 0 for no effect and ±100 for the full control effect.

SMILES	IMPase cell inh	LMNA splice mod	PNC assembly inh
CN1[C@@H](CC(=O)c2ccccc2)CCC[C@H]1C[C@H](O)c1ccccc1	.	?	18.6
C=CCN1CC[C@]23c4c5ccc(O)c4O[C@@H]2C(=O)CC[C@@]3(O)[C@H]1C5	-0.2	.	.
O=C1CC(=O)N(c2ccc3c(c2)OCO3)C(=O)N1	-9.0	-11.1%	-95.0*
C[C@H]1CC[C@]2(OC1)O[C@@H]1C[C@@H]3[C@@H]4CC[C@H]5C[C@@H](O)CC[C@]5(C)[C@@H]4CC(=O)[C@@]3(C)[C@H]1[C@@H]2C	-1.7[20.6 µM]	?	.
COc1cc(/C=C/[N+](=O)[O-])ccc1O	.	?	-83.7*
COc1ccc(CNCC(=O)N2CCC3(CC2)OCCO3)cc1	-3.3	2.1%	-13.0
O=P(NS(=O)(=O)c1ccccc1)(Oc1ccccc1)Oc1ccccc1	-1.6	6.7%	30.0
O=C(O)[C@H]1C[C@@H]1[C@H](NP(=O)(c1ccccc1)c1ccccc1)c1ccccc1	.	-7.5%	-82.3*
COc1cc(/C=C2/C(=O)NC(=O)N(c3ccccc3)C2=O)ccc1O	.	-1.1%	28.2
COc1cc2c(c(OC)c1OC)-c1ccc(OC)c(=O)cc1[C@H](NC(C)=O)CC2	4.6	?	.
O=C1CC(=O)N(c2ccc(Cl)cc2Cl)C(=O)N1	-7.4	-4.6%	-126.9*
C#CCN[C@@H](C)Cc1ccccc1	-1.2	.	.
CCCCCCCCCCCCCC(=O)O[C@H]1[C@@H](C)[C@@]2(O)[C@@H](C=C(CO)C[C@]3(O)C(=O)C(C)=C[C@@H]23)C2C(C)(C)[C@]21OC(C)=O (stereo not given in full)	0.0	.	.
CC(=O)OC(C)(C)/C=C/C(=O)[C@](C)(O)[C@H]1[C@H](O)C[C@@]2(C)[C@@H]3CC=C4[C@H](C[C@H](O)C(=O)C4(C)C)[C@]3(C)C(=O)C[C@]12C	.	?	-114.6*
O=C1NC(=O)N(c2ccc3c(c2)OCO3)C(=O)/C1=C/c1ccc(N2CCCCC2)o1	5.5	15.1%	12.3
Cn1cc(C(=O)NP(=O)(N2CCOCC2)N2CCOCC2)c2ccccc21	.	-8.3%[46 µM]	.
CC[C@H](CO)NC(=O)[C@@H]1C=C2c3cccc4[nH]cc(c34)C[C@@H]2N(C)C1	0.0	.	.
N[C@H](Cc1ccc(N(CCCl)CCCl)cc1)C(=O)O	-0.2	.	.
C[C@@H](Cc1ccc2c(c1)OC(C(=O)O)(C(=O)O)O2)NC[C@H](O)c1cccc(Cl)c1	-0.5	.	.
CN1C(CC(=O)c2ccccc2)CCCC1CC(O)c1ccccc1 (stereo not given)	16.7	-5.8%	-109.7*
COC(=O)C1=Nc2ccccc2/C1=C\c1c(O)n(-c2ccc(OC)cc2)c(=O)[nH]c1=O	13.4	?	67.0
CCCn1nc2ccccc2c1P(=O)(N1CCOCC1)N1CCOCC1	3.1	-0.4%	-90.1*
CC(C)(C)NCC1(CO)SC(N)=NC1=O (stereo not given)	8.2	?	-17.0
Cl.Cl.Cl.Cl.Cl.Cl.N.N.N.N.NNNNN.NNNNN.O.O.[Ru].[Ru].[Ru]	6.7	.	.
COc1ccc2c(c1)[C@]13CCCC[C@@H]1[C@H](C2)N(C)CC3	10.7	.	.
SMILES	IMPase cell inh	LMNA splice mod	PNC assembly inh
O=c1[nH]c(=O)n(-c2ccccc2)c(O)c1/C=C1/C(c2ccccc2)=Nc2ccccc21	.	?	-90.9*
COc1ccc(C(C)=O)cc1CC(C(=O)c1ccc(C)cc1)N(C)C (stereo not given)	18.4	-10.8%	16.7
CC(=O)[C@@H]1CC[C@H]2[C@H]3CC[C@H]4C[C@@H](O)CC[C@]4(C)[C@@H]3CC[C@]12C	1.7	.	.
COC(=O)C1=Nc2ccccc2/C1=C\c1c(O)n(-c2ccc(Br)cc2)c(=O)[nH]c1=O	.	?	-123.8*
O=C1NC(=O)N(CCC2=CCCCC2)C(=O)/C1=C\c1cccs1	.	-0.3%	-85.6*
CC(C)C[C@H](NP(=O)(O)O[C@@H]1O[C@@H](C)[C@@H](O)[C@@H](O)[C@H]1O)C(=O)N[C@@H](Cc1c[nH]c2ccccc12)C(=O)O	-0.4	.	.
Cc1cc(Br)ccc1N1C(=O)CC(=O)NC1=O	-3.0	-6.8%	-12.5
O=c1[nH]cc(COCC(F)(F)C(F)(F)C(F)(F)F)c(=O)[nH]1	.	7.7%[46 µM]	.
Brc1c(Br)c(Br)c2n[nH]nc2c1Br	-4.0	?	.
CC(C)=CCC12CN3CCN(CC(C3)C1=O)C2	1.4	-5.8%	-87.8*
CC(=O)Nc1ccc(S(=O)(=O)N(C)CCOCc2ccccc2)cc1	-6.6	?	-1.1
Oc1cc2c(cc1O)[C@H]1c3ccccc3CN[C@H]1CC2	-1.4	.	.
O=c1[nH]cc(F)c(=O)[nH]1	-2.7	?	-114.6*
C[C@]1(C(=O)O)[C@@H]2CC[C@@H](O2)[C@@]1(C)C(=O)O	12.0	.	.
COc1cc2c(cc1OC)C(C(=O)NCCC(C)C)C1CCCCN1C2=O (stereo not given)	0.9	-9.5%	-119.3*
Cc1nc2ccccc2c(=O)n1-c1cccc(O)c1	-7.4	-5.7%	-107.1*
COc1cc2c(cc1OC)C(C(=O)N1CCC3(CC1)OCCO3)C(c1ccccc1F)N(C)C2=O (stereo not given)	-0.7	-11.3%	6.0
CNC[C@H](O)c1ccc(OC(=O)C(C)(C)C)c(OC(=O)C(C)(C)C)c1	0.1[20.6 µM]	?	.
CCNC(=O)[C@@H]1O[C@@H](n2cnc3c(N)ncnc32)[C@@H](O)[C@H]1O	-0.4	.	.
CN[C@@H]1C[C@H](c2ccc(Cl)c(Cl)c2)c2ccccc21	12.1	.	.
C[C@@]12CC[C@H]3[C@@H](CCC4=C(O)C(=O)CC[C@]43C)[C@H]1CCC2=O	3.5	.	.
Cc1ccc2nc(N3CCC(C(=O)N4CCC5(CC4)OCCO5)CC3)sc2c1	4.2	?	18.2
CCC12CN3CCN(CC(C3)C1O)C2 (stereo not given)	-5.6	4.6%	-15.9
CN(N=O)c1ccc(O)c(O)c1	6.9	?	.
Cc1ccc(-n2c(C)nc3ccccc3c2=O)cc1C	.	-6.6%[46 µM]	.
SMILES	IMPase cell inh	LMNA splice mod	PNC assembly inh
O=P(NS(=O)(=O)c1ccc(Cl)cc1)(Oc1ccccc1)Oc1ccccc1	-7.2	-1.8%	-100.0*
Cn1cccc1/C=C1\C(=O)NC(=O)N(CCC2=CCCCC2)C1=O	-9.6	-17.7%	?
Cc1cc(NC(=O)CCC(=O)N2CCC3(CC2)OCCO3)no1	-5.0	17.1%	-84.0*
O=c1[nH]c(=O)n(-c2ccccc2)c(O)c1/C=C/C=Nc1ccccc1	-4.2	?	6.1
COc1ccc(C(C)=O)cc1CC(C(=O)c1ccccc1)N(C)C (stereo not given)	1.6	-10.0%	-94.0*
O=C(O)[C@H]1CCN1	0.7	.	.
CCOc1ccc2nc(N3CCC(C(=O)N4CCC5(CC4)OCCO5)CC3)sc2c1	1.0	?	-103.5*
O=P(N[C@@H](c1ccccc1)[C@@H]1C[C@H]1CO)(c1ccccc1)c1ccccc1	.	5.8%	42.3
CCN(CC)c1ncnc2c1ncn2[C@@H]1O[C@@H](COP(=O)(O)OP(=O)(O)C(Br)(Br)P(=O)(O)O)[C@H](O)[C@@H]1O	-3.1	.	.
CN1C[C@@H](C(=O)N[C@@]2(C)O[C@]3(O)C4CCCN4C(=O)[C@@H](Cc4ccccc4)N3C2=O)C=C2c3cccc4[nH]cc(c34)C[C@@H]21 (stereo not given in full)	-3.0	.	.
